Source: PubChem
SW480 rereplic = induces DNA re-replication in SW480 colon adenocarcinoma cells; SW480 DNA re-replication, Hoechst DNA content imaging, 48 h; Potency, µM (doses to about 46.1 µM), without a hit: top-dose re-replication activation, most hits filed as activators; actives 1.8% (n = 340,000); AID 624297; also: % of control where 0% means no effect; nearly all actives have a fitted effect of over 55% in size
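Compounds, transferred as 23 nL by pin tool, were incubated with cells for 48 hr; DNA content per nucleus was then quantified by Hoechst staining and fluorescence plate imaging.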
RORg inh = ROR gamma (mouse) transcription inhibition; Potency, µM (doses to about 53.6 µM), inactives show top-dose activity change, negative = inhibition, actives largely listed as inhibitors; Drosophila S2 Gal4-RORgamma UAS-luciferase reporter, 20 h; actives 5.4% (n = 310,000); also: % is scaled to controls: 0 for no effect and ±100 for the full control effect; nearly all actives have a fitted effect of over 60% in size
Target sequence (P51450 whole entry, looked up, the tested form may be a part): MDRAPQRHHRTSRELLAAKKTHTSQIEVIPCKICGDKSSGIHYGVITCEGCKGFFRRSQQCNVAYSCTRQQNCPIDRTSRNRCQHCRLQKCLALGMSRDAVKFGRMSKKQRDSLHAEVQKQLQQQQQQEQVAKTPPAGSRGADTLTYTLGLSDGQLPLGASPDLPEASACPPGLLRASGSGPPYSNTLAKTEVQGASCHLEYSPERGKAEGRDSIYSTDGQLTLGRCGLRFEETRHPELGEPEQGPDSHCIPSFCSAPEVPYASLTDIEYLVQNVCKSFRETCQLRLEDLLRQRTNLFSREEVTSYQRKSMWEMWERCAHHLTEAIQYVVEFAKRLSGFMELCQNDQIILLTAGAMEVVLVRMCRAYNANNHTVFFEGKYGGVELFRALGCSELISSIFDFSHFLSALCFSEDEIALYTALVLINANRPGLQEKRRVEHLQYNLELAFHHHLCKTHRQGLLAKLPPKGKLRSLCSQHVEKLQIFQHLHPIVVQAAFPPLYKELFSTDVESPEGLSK
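Drosophila Schneider cells stably carrying a metallothionein-driven Gal4 DBD–ROR gamma fusion and a UAS-Photinus luciferase reporter were exposed to compound for 1 hr, then induced with copper sulfate (700 uM final) for 20 hr at ambient temperature before luminescence reading.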
ELG1 repair inh = blocks ELG1-dependent DNA repair in HEK293T cells; HEK293T ELG1-luciferase reporter, luminescence, 16 h; DNA damage induced by 5-fluorouridine; Potency, µM (series often up to 46.1 µM), for inactives: at the highest dose activity change, negative = inhibition, most hits filed as inhibitors; actives 2.3% (n = 330,000); AID 504467; also: % is scaled to controls: 0 for no effect and ±100 for the full control effect; nearly all actives have a fitted effect of over 55% in size
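Overnight (16 hr) co-exposure of 2,000 cells/well to 5-fluorouridine and compound at 37 °C preceded detection. Luciferase was quantified via ONE-Glo luminescence; loss of signal denotes inhibition.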
Gal4-VP16 FLuc = counter-screen for ROR gamma inhibitors: Gal4-VP16 reporter; Drosophila S2 Gal4-VP16 UAS-luciferase, luminescence, 20 h; Potency, µM (series often up to 53.6 µM), inactives show at the highest dose activity, negative = inhibition, hits mostly inhibitors; actives 3.5% (n = 310,000); AID 2546;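 also: Gal4-VP16 expression switched on by copper sulfate through the metallothionein promoter; % is scaled to controls: 0 for no effect and ±100 for the full control effect; nearly all actives have a fitted effect of over 50% in size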
MCF10A rereplic = DNA re-replication induction in MCF 10a cells | actives 2.9% (n = 350,000) | Potency, µM (top dose mostly 46.1 µM), for the others: at the highest dose activity, positive = re-replication, usual class: activators | MCF 10A DNA re-replication, Hoechst nuclear intensity, 48 h | AID 624296; also: % of control where 0% means no effect; nearly all actives have a fitted effect of over 50% in size
Starred values were filed as active, the others as inactive; u = inconclusive; x = no result given; [ ] = another dose, or the depositor's remark. An excerpt weighted towards active compounds, which were near 10% of everything screened. Calls follow the shape of the dose curve; as a rule, active = well fitted curve in the direction sought with a large enough effect; inconclusive = small, poorly fitted or top-dose-only effect, or another doubt; inactive = no such curve, though single readings can be large; an effect the other way counts as inactive or inconclusive. Potency is read from the fitted curve at half-maximal effect.

SMILES	SW480 rereplic	RORg inh	ELG1 repair inh	Gal4-VP16 FLuc	MCF10A rereplic
Cc1cc(C)cc(OCC(=O)Nc2nc(-c3ccccn3)cs2)c1	-504.8%	x	-5.0%	x	u
COc1cccc(C(c2c(NC(=O)c3ccco3)sc(C)c2C)N2CCOCC2)c1 (stereo unspecified)	8.9%	x	25.3%	x	20.6µM*
COc1cccc2c(=O)cc(C)n(CC(=O)Nc3ccc(C)c(C)c3)c12	2.5%	-20.1%	u	u	12.2%
Cc1nc(N2CCN(c3ccccn3)CC2)c2c(C)c(C(=O)Nc3ccc(F)cc3Cl)sc2n1	u	u	u	4.6%	16.4µM*
CC[C@H](C)[C@H](NC(=O)[C@H](C)NC(=O)[C@H](Cc1cnc[nH]1)NC(=O)[C@@H]1CCCN1C(=O)CNC(=O)[C@H](CC(C)C)NC(=O)[C@H](CC(C)C)NC(=O)[C@H](Cc1ccc(O)cc1)NC(=O)CNC(=O)[C@H](C)NC(=O)[C@H](CO)NC(=O)[C@H](CC(N)=O)NC(=O)[C@H](CC(C)C)NC(=O)[C@@H](NC(=O)[C@H](Cc1c[nH]c2ccccc12)NC(=O)CN)[C@@H](C)O)C(=O)O	x	1.5%	x	-5.3%	x
CCc1cc(C(=O)Nc2ccc(S(=O)(=O)NC3=NCCCCC3)cc2)sc1C	8.4%	x	-19.8%	x	-2.1%
CC(C)c1nc2cc(C(=O)N(C)Cc3ccc(F)cc3)ccc2o1	0.8%	u	u	u	2.9%
C=C1CC2COC(=O)C2(Cc2ccc3ccccc3c2)C1 (stereo unspecified)	x	-5.6%	x	-10.5%	x
CC(SC(C)C(=O)NN=Cc1cccc(Cl)c1)C(=O)NN=Cc1cccc(Cl)c1 (stereo unspecified)	9.2µM*	x	x	x	4.11µM*
CCCC1Cc2c(sc(NC(=S)NC(=O)c3ccccc3)c2C#N)CO1 (stereo unspecified)	x	4.47µM*	2.6%	u	x
Nc1nn(-c2ccccc2Cl)cc1-c1nn[nH]n1	-28.1%	13.6%	0.0%	4.2%	-0.6%
CC(C)(C)NC(=S)N1CCC(C(=O)c2ccc(F)cc2)CC1	-6.2%	-28.2%	-9.8%	-5.4%	1.6%
Nn1c(SCC(=O)NC(=O)NCc2ccco2)nnc1-c1ccc(OC(F)F)cc1	-5.6%	-10.0%	-2.9%	3.3%	-6.0%
COc1ccc(C(=O)CSc2nnc3ccc(-c4ccccn4)nn23)cc1	9.9%	2.9%	5.3%	-13.9%[10 µM]	u
Cc1cc(C)n(-c2ccc(C(=O)Nc3cccc(S(=O)(=O)N(C)C)c3)cc2)n1	-11.5%	u	9.2µM*	7.08µM*	10.4%
CN(C)c1nc(NCc2ccccc2)nc(N/N=C/c2ccc(Cl)cc2Cl)n1	7.7%	2.24µM*	u	-12.6%	9.5%
COc1ccc(OC)c(S(=O)(=O)N/N=C\c2cn(CC(N)=O)c3ccccc23)c1	u	1.5%	u	-8.3%	u
CC(=O)NC(C)c1nc2ccccc2n1CC(=O)NC(C)CCc1ccccc1 (stereo unspecified)	-48.2%[1.84 µM]	12.6µM*	8.2%	-2.5%	-28.7%
COc1ccc(CNC(=S)NC(C)CCc2ccccc2)cc1 (stereo unspecified)	21.6%	3.16µM*	1.6%	14.1µM*	-1.4%
Cc1ncc(COCc2ccccc2)c(CO)c1OCc1ccccc1	-2.9%	x	x	x	11.6%
COc1ccc(/C=N\NC(=O)c2ccccc2Br)cc1COc1ccccc1	u	-11.1%	5.7%	2.8%	-4.0%
COc1cccc(NC(=S)NC(=O)c2cccnc2)c1	1.8%	20µM*	26.3%	-93.9%	-14.8%
CCOc1ccc(S(=O)(=O)n2cc(-c3ccc(F)cc3)c(N)n2)cc1	-7.3%	13.3%	-3.2%	3.8%	1.8%
COc1cc(NC(C)=O)c2ncccc2c1NC(C)=O	-0.8%	-21.4%	-15.8%	-7.0%	2.8%
CCN1CCN(CCNC(=O)c2ccc(/C=C3/Sc4ccccc4N(Cc4cccc(Cl)c4)C3=O)cc2)CC1	7.3%	-43.5%	u	u	20.6µM*
C=C(C)C1Cc2c(C)nn(-c3cccc4ccccc34)c2C1 (stereo unspecified)	3.1%	14.1µM*	-21.9%	u	u
O=C(/C=C/c1ccco1)Nc1ccc(-c2nc3ccccc3[nH]2)cc1	u	28.0%	u	26.5%	2.59µM*
Cn1c(C(=O)OCC(=O)NCc2ccc(F)cc2)cc2occc21	-0.8%	x	u	x	2.91µM*
